G9a block: G9a (human) methyltransferase inhibition | G9a H3K9 monomethylation, AlphaScreen, 2 h | Potency, µM (top dose mostly 102 µM), actives largely listed as inhibitors | 8.8% of 350,000 active | AID 504332; note: nearly all actives have a fitted effect of over 75% in size
Target sequence (Q96KQ7 913-1193 limits assumed): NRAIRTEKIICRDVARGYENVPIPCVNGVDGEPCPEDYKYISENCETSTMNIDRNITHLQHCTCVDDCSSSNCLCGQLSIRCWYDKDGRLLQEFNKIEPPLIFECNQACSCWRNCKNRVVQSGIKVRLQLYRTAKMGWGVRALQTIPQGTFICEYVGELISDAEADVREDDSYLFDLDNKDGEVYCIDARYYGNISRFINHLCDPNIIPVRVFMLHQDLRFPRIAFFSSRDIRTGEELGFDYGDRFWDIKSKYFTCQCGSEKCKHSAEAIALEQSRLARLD
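Signal arises when biotinylated H3K9 peptide, once monomethylated, bridges streptavidin donor and antibody-captured acceptor beads. Enzyme at 20 nM was preincubated 15 min with test compounds; peptide 500 nM and SAM 20 uM then reacted for 2 h.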
VDR inhibitor: vitamin D3 receptor (human) inhibition; P11473; 0.93% of 400,000 active; Potency, µM, hits mostly inhibitors; VDR-SRC2-3 peptide fluorescence polarization, 2 h; AID 504847
Target sequence (P11473 whole entry, looked up): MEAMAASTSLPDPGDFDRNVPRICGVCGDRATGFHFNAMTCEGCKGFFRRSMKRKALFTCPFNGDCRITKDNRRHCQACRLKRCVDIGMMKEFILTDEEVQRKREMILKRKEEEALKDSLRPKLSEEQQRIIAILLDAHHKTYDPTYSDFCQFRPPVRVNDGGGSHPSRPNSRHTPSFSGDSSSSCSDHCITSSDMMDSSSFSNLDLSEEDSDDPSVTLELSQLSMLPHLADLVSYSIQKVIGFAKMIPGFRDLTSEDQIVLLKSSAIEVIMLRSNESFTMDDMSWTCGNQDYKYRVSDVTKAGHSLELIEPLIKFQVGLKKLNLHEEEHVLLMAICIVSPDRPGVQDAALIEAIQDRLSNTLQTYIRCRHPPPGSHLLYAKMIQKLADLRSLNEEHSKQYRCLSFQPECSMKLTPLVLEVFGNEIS
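Two reagent solutions held at 4 deg C in the dark were dispensed, compounds pinned at 23 nl, and the mixture incubated 2 h at room temperature. Read-out: fluorescence polarization of VDR–SRC2-3 peptide binding.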
CCT modulator: cytosolic chaperonin activity modulation | purified chaperonin ATPase assay, HTRF ADP detection, 30 min | activity change, % (concentration not given with the values), hits read low | 0.3% of 360,000 active; in the data active = activity change below about -30%
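We incubate TRiC, 40 or 20 nM final, with library compounds at 76 uM and 10 uM ATP for 30 min at 37 °C. ADP formed is detected with Transcreener HTRF reagents after 30 min at room temperature.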
PLK1 PBD block: blocks phosphopeptide binding to human PLK1 polo-box domain. P53350. Plk1 PBD binding of FITC phosphopeptide, fluorescence polarization. Potency, µM, actives largely listed as inhibitors. 2.8% of 360,000 active; note: series mostly up to about 57 µM; nearly all actives have a fitted effect of over 65% in size
Sfp inh: blocks B. subtilis Sfp PPTase activity; Q9F4F7; AID 1490; Potency, µM, actives largely listed as inhibitors; 3.5% of 310,000 active; Biochemical Sfp PPTase activity, qHTS;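 note: the enzyme is Sfp with the accession as filed and its product quenches rhodamine fluorescence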
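Reaction rates are the 30-min fluorescence difference (ex 525, em 598 nm) in wells containing 15 nM Sfp, 5 uM rhodamine-CoA and 12.5 uM BHQ-2-YbbR at pH 7.6 with 10 mM MgCl2.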
MmCpn inh: blocks the Methanococcus maripaludis chaperonin Mm-Cpn; purified Mm-Cpn ATPase, ADP Transcreener TR-FRET; AID 504842; 0.031% of 330,000 active; Potency, µM (series often up to 76.9 µM), actives largely listed as inhibitors; note: nearly all actives have a fitted effect of over 80% in size
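Reaction buffer contained 30 mM Tris pH 7.4, 100 mM KCl, 5 mM MgCl2 and 1 mM DTT. Mm-CPN (25 nM final) hydrolysed 10 uM ATP over 30 min at 37°C; ADP was read by HTRF.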
Of the large screens only hits and unclear results are named; the others gave an inactive call. Shown are actives, neighbours in structure and some others; about 10% of the full set was active somewhere. Unless noted, calls come from the whole dose curve; as a rule, active = well fitted curve in the direction sought with a large enough effect; inconclusive = small, poorly fitted or top-dose-only effect, or another doubt; inactive = no such curve, though single readings can be large; an effect the other way counts as inactive or inconclusive.

CCOC(=O)N1CCN(S(=O)(=O)CCNC(=O)c2ccccc2)CC1	none (no result: Sfp inh)
O=C1[C@H]2[C@H]3[C@H](O)[C@H](O)C/C(=N/OCc4ccccc4)[C@@H]3CC[C@@H]2C(=O)N1Cc1ccccc1	none (no result: G9a block, VDR inhibitor, CCT modulator, PLK1 PBD block, MmCpn inh)
Cc1c(Cl)cccc1NC(=O)c1cc2nc(-c3ccc4c(c3)OCO4)cc(C(F)(F)F)n2n1	none (no result: CCT modulator, PLK1 PBD block, Sfp inh, MmCpn inh)
COc1ccc2c(=O)c3c(=O)n(Cc4ccco4)c(-c4ccco4)nc3oc2c1	G9a block 18µM, PLK1 PBD block inconclusive, Sfp inh inconclusive
COC(=O)CCNC(=O)Cc1c(C)n(C(=O)c2ccc(Cl)cc2)c2ccc(OC)cc12	G9a block 50µM
NC(=O)c1cc[n+](CC2=C(C(=O)O)N3C(=O)C(NC(=O)C(c4ccccc4)S(=O)(=O)[O-])C3SC2)cc1 (stereo unspecified)	none (no result: G9a block, VDR inhibitor, CCT modulator, PLK1 PBD block, MmCpn inh)
O=C(O)CCN1C(=O)/C(=C\c2cccc(OCC(=O)Nc3ccc(Cl)cc3)c2)SC1=S	G9a block inconclusive, VDR inhibitor 14µM, PLK1 PBD block 27µM
CCOc1ccc(NC(=S)NS(=O)(=O)c2cc(Br)ccc2OCC)cc1	VDR inhibitor inconclusive, PLK1 PBD block 12µM (no result: G9a block, Sfp inh, MmCpn inh)
CC(/C=N/n1c(COc2ccccc2)n[nH]c1=S)=C\c1ccccc1	PLK1 PBD block inconclusive
CC(=O)c1ccccc1NC(=O)COC(=O)c1ccccc1NC(=O)c1ccccc1	Sfp inh 28µM
O=C(c1ccccc1)N1CCn2c1nc1ccccc12	VDR inhibitor inconclusive, PLK1 PBD block 27µM
CC(C)CN1CCC2(CC1)CCN(S(=O)(=O)c1ccccc1)CC2	none (no result: CCT modulator, PLK1 PBD block, MmCpn inh)
Nc1nonc1-n1nnc(C(=O)N/N=C\c2cccc(Cl)c2)c1CN1CCOCC1	G9a block 39.8µM
NS(=O)(=O)c1ccc(N/N=C/C=C/c2ccccc2[N+](=O)[O-])cc1	G9a block 32µM
O=C(CSc1nccn1Cc1ccc(Cl)cc1)NC1CCCC1	none (no result: CCT modulator, PLK1 PBD block, Sfp inh, MmCpn inh)
CCC(CC)NC(=O)CSc1ccc(S(=O)(=O)N2CCCCC2)cn1	G9a block 50µM (no result: Sfp inh)
CC1CCN(CCCOc2ccc(Br)cc2Cl)CC1	G9a block 15.8µM
COc1cccc(/C(O)=C2/C(=O)C(=O)N(Cc3cccnc3)C2c2ccco2)c1 (stereo unspecified)	G9a block 45µM
CCn1c(=O)c(-[n+]2ccccc2)c(O)c2ccccc21	G9a block inconclusive, Sfp inh 12.6µM
O=C(O)c1ccc(N/N=C/C2=C(N3CCOCC3)C(=C\c3ccccc3)/CC2)cc1	VDR inhibitor inconclusive, PLK1 PBD block inconclusive, Sfp inh 50µM (no result: G9a block)
COc1ccccc1NC(=O)/C=C\c1ccco1	G9a block 39.8µM, VDR inhibitor inconclusive, PLK1 PBD block inconclusive, Sfp inh 56.2µM
COc1cc(C(=O)NC(=S)NNC(=O)c2cnccn2)cc(OC)c1OC	none
Cc1noc(C)c1-c1nc(NCc2cccnc2)c2ccccc2n1	VDR inhibitor inconclusive (no result: G9a block, CCT modulator, PLK1 PBD block, MmCpn inh)
O=C(c1ccco1)N(Cc1cccs1)c1ccc(F)cc1	none (no result: CCT modulator, PLK1 PBD block, Sfp inh, MmCpn inh)
COc1cc(NC(=O)COc2ccccc2[N+](=O)[O-])ccc1NC(=O)c1cccs1	Sfp inh 15.8µM (no result: G9a block)
Cc1cc2cc(CNC(=O)c3cc4ccccc4o3)ccc2n1C	G9a block inconclusive, MmCpn inh inconclusive (no result: VDR inhibitor, CCT modulator, PLK1 PBD block)
COc1ccc(-c2nc3cnc(OC)nc3n(Cc3cccc(OC)c3)c2=O)cc1	none (no result: CCT modulator, PLK1 PBD block, MmCpn inh)
CC(=O)OC[C@@H]1O[C@@H](O/N=C2/C[C@@H](O)[C@@H](O)[C@@H]3[C@@H]4C(=O)N(C[C@@H]5CCCO5)C(=O)[C@H]4CC[C@@H]23)[C@H](OC(C)=O)[C@H](OC(C)=O)[C@@H]1OC(C)=O	none (no result: G9a block, VDR inhibitor, CCT modulator, PLK1 PBD block, MmCpn inh)
CCCCN(Cc1cccs1)S(=O)(=O)c1cc(-c2cc(C)no2)ccc1C	none (no result: CCT modulator, PLK1 PBD block, Sfp inh, MmCpn inh)
Cc1nnc(N/N=C\c2ccc(-c3cccc(C(=O)O)c3)o2)n1N	G9a block 39.8µM
CCCC(=O)NCCCCNC(=O)CCC	none
O=C(O)c1ccccc1C(=O)NCCCCCCNC(=O)c1ccccc1C(=O)O	G9a block inconclusive
COC(=O)c1ccc(CNC(=O)COC(=O)c2cc(Cl)nc(Cl)c2)cc1	G9a block 50µM
COc1cccc(CN2CCC(C(=O)N3CCN(c4ccccc4F)CC3)CC2)c1OC	G9a block 10µM
N#C/C(=C\c1ccccc1[N+](=O)[O-])C(=O)NC1CCCCC1	VDR inhibitor inconclusive, Sfp inh 89.1µM
CCOCCn1c(=O)c2c(nc3n2CC(C)CN3Cc2ccccc2)n(C)c1=O (stereo unspecified)	PLK1 PBD block 30µM
COc1ccc(N2CCN(CCCNC(=O)c3cc(Nc4ccccc4OC)nc4ccccc34)CC2)cc1	G9a block 10µM (no result: CCT modulator, PLK1 PBD block, Sfp inh, MmCpn inh)
CCC(C(=O)N1CCN(c2ncccn2)CC1)c1ccccc1 (stereo unspecified)	PLK1 PBD block 23.8µM
CCc1[nH]c(=O)[nH]c1C(C)S(=O)(=O)c1ccc(C)cc1 (stereo unspecified)	G9a block 1.58µM, PLK1 PBD block 11.9µM, Sfp inh 20µM
O=C(Nc1nc(-c2cccs2)cs1)c1cc2ccccc2oc1=O	none (no result: VDR inhibitor, CCT modulator, PLK1 PBD block)
C=CCOc1c(Cl)cc(CNn2cn[nH]c2=S)cc1OC	G9a block inconclusive, Sfp inh inconclusive
CC[C@H](C)[C@@H](NC(=O)O[C@@H]1Cc2cc(Br)ccc2O[C@H]1c1cccc(OC)c1)C(=O)OC	none (no result: G9a block, CCT modulator, PLK1 PBD block, MmCpn inh)
N#Cc1cccc(CS(=O)(=O)c2nnnn2C2CCCCC2)c1	VDR inhibitor inconclusive (no result: G9a block, CCT modulator, PLK1 PBD block, MmCpn inh)
N#C/C(=C\c1ccccc1)C(=O)Nc1cc(S(=O)(=O)N2CCOCC2)ccc1N1CCCC1	G9a block 45µM, VDR inhibitor inconclusive
CN(C)CCSc1nnc(-c2ccccc2)o1	G9a block 40µM
O=C(NCc1ccncc1)C1=NN(c2ccccc2)C(=O)CC1	G9a block 25µM
COC(=O)c1ccc(NC(=O)CC(=O)Nc2ccc(C(=O)OC)cc2)cc1	none
CCOc1ccccc1CNC(=O)Cn1nc(N2CCN(c3ccccc3)CC2)ccc1=O	G9a block inconclusive (no result: CCT modulator, PLK1 PBD block, Sfp inh, MmCpn inh)
Cc1ccccc1Cn1c(SCc2ccc(C(=O)NC3CCCCC3)cc2)nc2ccncc21	G9a block inconclusive (no result: CCT modulator, PLK1 PBD block, Sfp inh, MmCpn inh)
CNCCCOc1ccc(C)cc1OC	Sfp inh 44.7µM (no result: G9a block)
COc1ccc(NC(=O)N/C=C/c2ccco2)cc1	G9a block 10µM, PLK1 PBD block inconclusive, Sfp inh 50µM
CN1CCN(c2ncc3nc(-c4cccs4)c(=O)n(CCC#N)c3n2)CC1	none (no result: CCT modulator, PLK1 PBD block, MmCpn inh)

Compound activity from PubChem BioAssay.
